# FBPA Giardia inh: inhibitors of Giardia lamblia fructose-1,6-bisphosphate aldolase. A8B2U2. purified Giardia FBPA. Potency, µM (highest dose often 59.6 µM), without a hit: at the highest dose activity, negative = inhibition, actives largely listed as inhibitors. 0.71% of 290,000 active. AID 2451; also: potency is read from the fitted curve at half-maximal effect; % is scaled to controls: 0 for no effect and ±100 for the full control effect; nearly all actives have a fitted effect of over 55% in size
# Target sequence (A8B2U2 whole entry, looked up): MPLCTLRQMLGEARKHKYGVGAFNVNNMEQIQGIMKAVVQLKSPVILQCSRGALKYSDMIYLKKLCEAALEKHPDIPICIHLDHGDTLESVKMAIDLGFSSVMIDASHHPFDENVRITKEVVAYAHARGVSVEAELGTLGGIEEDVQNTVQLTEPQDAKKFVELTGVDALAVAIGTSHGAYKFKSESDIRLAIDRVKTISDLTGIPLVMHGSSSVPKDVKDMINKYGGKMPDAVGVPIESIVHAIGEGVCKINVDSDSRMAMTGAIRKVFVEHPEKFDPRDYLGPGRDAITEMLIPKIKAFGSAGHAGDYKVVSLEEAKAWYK
#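 Giardia FBPA (40 nM reagent) was preincubated 10 min at RT with compound (up to 57.5 uM final), then substrate plus GAPDH/TPI/NAD/arsenate coupling system with diaphorase/resazurin was added; resorufin fluorescence (525/598 nm) was read after 20 min.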
# TbPYK inhibitor: T. brucei pyruvate kinase inhibition. TbPYK enzyme, Kinase-Glo Plus ATP luminescence, 45 min. Potency, µM (series often up to 76.8 µM), for inactives: at the top dose activity, negative = inhibition, hits mostly inhibitors. 0.12% of 410,000 active. AID 624173; also: potency is read from the fitted curve at half-maximal effect; % is scaled to controls: 0 for no effect and ±100 for the full control effect; nearly all actives have a fitted effect of over 50% in size
#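 Quantitative HTS: titrated library compounds versus trypanosomal pyruvate kinase in TEA buffer (pH 7.2) containing KCl, MgCl2, BSA and Tween-20. Reactions were initiated with ADP, 130 uM final. Kinase-Glo Plus luminescence was read after 45 min at RT.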
# Shiga inhibitor: blocks Shiga toxin action in Vero cells. 9.2% of 290,000 active. Vero cells, Shiga toxin protein synthesis inhibition reporter. inhibition, % at 38.7 µM; in the data active = inhibition mostly above about 28%, no sharp cut-off; inactive = mostly below about 43%; also: 0% is about no effect
# Cycloheximide cs: counter-screen for Shiga toxin inhibitors: cycloheximide protein synthesis inhibition. max response, %. AID 2314. cell reporter, cycloheximide protein synthesis inhibition counterscreen. 12% of 300,000 active; in the data active = max response mostly above about 13%, no sharp cut-off; inactive = mostly below about 14%; also: read at 38.3 µM for the half of the compounds with a filed dose; 0% is about no effect
# LmPK inhibitor: inhibitors of Leishmania mexicana pyruvate kinase; Q27686; purified LmPK, Kinase-Glo ATP luminescence, 1 h; Potency, µM (series often up to 57.5 µM), for inactives: at the highest dose activity change, negative = inhibition, most hits filed as inhibitors; 0.37% of 290,000 active; AID 1721; also: potency is read from the fitted curve at half-maximal effect; % is scaled to controls: 0 for no effect and ±100 for the full control effect
#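 Screened at intermediate enzyme activity to detect both inhibitors and activators: LmPK at 0.1 nM, with a 0.5 nM enzyme column as activation reference. PEP 0.5 mM, ADP 0.1 mM; ATP detected by luminescence after 1 h.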
# RE007 growth inh: less growth of the S. pombe RE007 Vpr strain; S. pombe RE007 Vpr strain, BacTiter-Glo ATP luminescence, 24 h; Potency, µM (series often up to 92.2 µM), without a hit: top-dose activity change, negative = less growth, usual class: inhibitors; 0.21% of 360,000 active; AID 651644; active = well fitted falling curve with a large enough effect; inconclusive = small, poorly fitted or top-dose-only effect; inactive = no such curve, though single readings can be large or run the other way; also: potency is read from the fitted curve at half-maximal effect; % is scaled to controls: 0 for no effect and ±100 for the full control effect; nearly all actives have a fitted effect of over 50% in size
#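 Fission yeast RE007 carrying one integrated HIV-1 vpr copy, seeded at OD 0.01 in PMG+AL medium with 23 nL pinned compound. Grown 24 h at 30 degrees; viability read by BacTiter-Glo luminescence after 5 min.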
# Starred values were filed as active, the others as inactive; ? = inconclusive; . = no result given. Only a selection was taken, and hits are over-represented in it overall. Unless noted, calls follow the shape of the dose curve; as a rule, active = well fitted curve in the direction sought with a large enough effect; inconclusive = small, poorly fitted or top-dose-only effect, or another doubt; inactive = no such curve, though single readings can be large; an effect the other way counts as inactive or inconclusive.
SMILES,FBPA Giardia inh,TbPYK inhibitor,Shiga inhibitor,Cycloheximide cs,LmPK inhibitor,RE007 growth inh
CC(=O)Nc1ccccc1-c1nnn(CC(=O)Nc2ccc3c(c2)OCCO3)n1,-5.3%,-5.2%,45.4,24.5*,3.9%,10.3%
Cc1cccc(-n2ncc3c(NCCN4CCOCC4)ncnc32)c1,-8.2%,-1.4%,-5.0,1.8,-2.6%,8.0%
CCCCc1nc2cc(C(=O)N(C)CCc3cn[nH]c3)ccc2o1,4.1%,4.1%,60.6*,50.6*,-1.6%,15.0%
Cc1noc(C(=O)NCC2CCCO2)c1Cl (configuration not stated),8.1%,0.0%,2.3,12.1,-0.3%,-7.4%
Cc1ccc(Cl)cc1NS(=O)(=O)c1ccc2oc(=O)c3ncn(C)c3c2c1,.,1.0%,.,.,.,.
CN(C)c1ccc(-c2sc(Nc3ccccc3)n[n+]2-c2ccc(F)cc2)cc1,-14.9%,-7.1%,50.4*,35.9*,-3.7%,-11.1%
CCCN(C(=O)C1CCN(S(=O)(=O)c2ccc(OC)c(OC)c2)CC1)C1CCS(=O)(=O)C1 (configuration not stated),.,3.9%,.,.,.,-3.4%
O=C(Nc1cccnc1)c1ccc(CSc2ccccc2)cc1,10.3%,1.7%,73.0*,41.1*,-11.6%,-16.6%
COc1ccc(NC(=O)NC(C)C2CC3CCC2C3)cc1 (configuration not stated),-8.6%,-2.1%,-2.2,-1.5,7.4%,15.3%
COc1ccc(OCC(=O)OCc2cc(=O)n3nc(C4CC4)sc3n2)cc1,.,-0.9%,.,.,.,.
CCOC(=O)c1ccc(NC(=O)c2cc(C)nc3ccccc23)cc1,-1.3%,-1.4%,.,-0.2,2.0%,4.0%
Cc1nnc(SCc2nnc(-c3ccc(Cl)cc3)o2)n1-c1ccccc1,3.6%,-0.5%,33.5,11.0,1.9%,4.8%
CC(=O)Nc1ccc(C2Nc3c(C)cc(C)cc3-c3cc(C)nn32)cc1 (configuration not stated),.,0.7%,.,.,.,.
O=C(NCCCN1CCCC1=O)C1CCCO1 (configuration not stated),2.2%,3.2%,2.8,-3.3,1.4%,1.1%
CCOc1ccc2nc(COC(=O)c3ccncc3)c(C(=O)c3ccccc3)[n+]([O-])c2c1,-8.0%,2.2%,51.7*,27.0*,5.5%,-8.7%
CCOC(=O)C1CCN(C(=O)C2CCC(=O)N(Cc3cccc(C(F)(F)F)c3)C2)CC1 (configuration not stated),.,-2.3%,32.4,13.6*,2.8%,10.3%
Cc1ccc(-c2cc(C(=O)NCc3ccccn3)c3ccccc3n2)cc1C,-4.9%,?,65.8*,30.8*,-2.4%,?
Cc1occc1C(=O)NNC(=O)c1ccccc1C(=O)O,-3.1%,-1.6%,69.3*,24.1*,-16.5%,14.9%
CCc1ccccc1NC(=O)C(=O)NCC(c1cccnc1)N1CCN(c2ccccc2F)CC1 (configuration not stated),.,-2.6%,.,.,.,.
CN(C)/C=C1\N=C(c2ccccc2)OC1=O,-0.2%,3.8%,19.1,15.4*,-15.9%,-13.2%
O=C(O)c1cccc(NC(=S)NC(NC(=O)c2cccc([N+](=O)[O-])c2)C(Cl)(Cl)Cl)c1 (configuration not stated),3.2%,-12.7%,21.5,11.0*,-0.1%,2.4%
COc1ccccc1N(Cc1ccccc1)S(=O)(=O)c1cccc(C(=O)Nc2ccccn2)c1,.,-2.3%,49.8*,25.4*,-5.0%,-4.0%
Cn1ccc2c(OCC(=O)NCc3ccccc3Cl)cccc2c1=O,.,5.3%,.,.,.,.
O=C(CSc1nccn1Cc1ccco1)Nc1ccccc1C(F)(F)F,-5.8%,7.8%,20.9,28.5*,-8.1%,0.8%
CCOc1ccc2nc(NC(=O)c3cccn(Cc4ccc(C)cc4)c3=O)sc2c1,.,2.1%,.,.,.,.
SMILES,FBPA Giardia inh,TbPYK inhibitor,Shiga inhibitor,Cycloheximide cs,LmPK inhibitor,RE007 growth inh
C/C(=N\Nc1nc(-c2ccccc2O)nc2ccccc12)c1ccccc1,-5.3%,-6.4%,22.6,2.3,-0.8%,5.5%
Cc1ccc2nc3c(cc2c1)CN(Cc1ccco1)C(=NCC1CCCO1)S3 (configuration not stated),3.1%,-2.4%,-4.7,-1.1,0.6%,-7.1%
COc1cccc(C(=O)Nc2ccc(C(=O)c3ccccc3)cc2)c1,-9.3%,-2.1%,.,35.7*,-6.7%,-8.7%
C[N+]1(C)CCN(C[C@@](O)(c2ccccc2)C2CCCCC2)CC1,.,4.8%,.,.,.,.
CN(C)C(=O)Oc1ccc(Br)cc1C(=O)Nc1ccc(F)c(Cl)c1,-5.4%,-0.5%,10.5,9.6,10.2%,-0.6%
O=[N+]([O-])c1cc2c(cc1/C=N/n1c(-c3ccccc3)n[nH]c1=S)OCO2,5.4%,?,55.0*,43.1*,13.3%,-1.1%
O=C(OCc1cccc(F)c1)c1cc2ccccc2cc1O,10.5%,-2.6%,.,-1.5,2.5%,-5.7%

# From PubChem
